For assay [1], the target named is Cellular tumor antigen p53 (Homo sapiens) (UniProt P04637). The experiment in a line: Primary qHTS for small molecule compounds that upregulate eGFP-tagged delta133p53alpha (in N-terminal) cells. (AID 2060322). Further: nearly all actives have a fitted effect of over 75% in size. Further: potency means the concentration at half of the fitted maximal effect.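 On activation: series mostly up to about 56 µM; 0% = DMSO vehicle and 100% = reference activator.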 The settings on record: NCI-H358 eGFP-delta133p53alpha fluorescence, 24 h; activation: hits give high values. The essentials:
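NCI-H358 cells pre-induced 24 h with 10 ng/ml doxycycline to express N-terminal eGFP-delta133p53alpha, then dosed 24 h at 37C without doxycycline; fixed, Hoechst-stained, GFP intensity by laser scanning cytometry, normalized to DMSO (0%) and 57.5 uM 5-azacytidine (100%).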
(In qHTS, concentration-response curves come from the screen itself.)

In assay [2] the target is Aldehyde dehydrogenase, mitochondrial (Homo sapiens) (UniProt P05091). The experiment in a line: qHTS for Inhibitors of the Aldehyde Dehydrogenase Family (ALDH2) Primary screen (AID 2061308).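 Further: plate controls were vehicle for no effect and reference inhibitor for full effect; nearly all actives have a fitted effect of over 55% in size.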
Assay [3] deals with Retinaldehyde dehydrogenase 3 (Homo sapiens) (UniProt P47895). The assay is described as follows: qHTS for Inhibitors of the Aldehyde Dehydrogenase Family (ALDH1A3) Primary screen (AID 2061315).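 Further: plate controls were DMSO vehicle for no effect and reference inhibitor for full effect.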

Records with an inconclusive call do not appear. Unmarked numbers belong to inactive results. The source made the active and inactive calls. The call rests on the fitted dose curve; in most records, active means well fitted curve in the direction sought with a large enough effect; inconclusive means small, poorly fitted or top-dose-only effect, or another doubt; inactive means no such curve, though single readings can be large; an effect the other way counts as inactive or inconclusive.

The values that follow come from PubChem BioAssay (NCATS).

Cellular tumor antigen p53 (Homo sapiens), sequence (P04637 whole entry, looked up): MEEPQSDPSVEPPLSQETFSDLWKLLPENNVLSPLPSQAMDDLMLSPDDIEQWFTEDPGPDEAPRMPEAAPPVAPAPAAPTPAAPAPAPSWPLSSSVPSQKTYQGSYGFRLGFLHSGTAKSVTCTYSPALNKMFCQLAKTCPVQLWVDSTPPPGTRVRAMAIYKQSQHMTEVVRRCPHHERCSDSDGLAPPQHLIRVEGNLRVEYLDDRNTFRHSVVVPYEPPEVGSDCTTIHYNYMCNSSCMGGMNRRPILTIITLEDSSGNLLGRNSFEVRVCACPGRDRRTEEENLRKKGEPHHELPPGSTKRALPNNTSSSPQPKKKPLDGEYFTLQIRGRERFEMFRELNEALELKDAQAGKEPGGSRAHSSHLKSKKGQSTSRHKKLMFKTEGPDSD

Consider `O=C(/C=C/c1ccc(O)cc1)OC[C@H]1O[C@@H](O/C(=C\c2ccccc2)C(=O)O)[C@H](O)[C@@H](O)[C@@H]1O`, for which the activation in assay [1] is -2.29%. The Potency result in assay [2] and in assay [3] was “inactive” in each case.

Turning to `C/C=C/C=C/C(=O)O[C@@H]1C=C2COC(=O)[C@]2(O)[C@@]2(C)CCCC(C)(C)[C@H]12`, the activation in assay [1] is -3.82%. Further, the Potency entry in assay [2] and in assay [3] was “inactive” throughout.

As for `CCCC1=CC2=C(CO1)C(=O)C(C)(O)C(OC(=O)c1c(C)cc(OC)cc1O)C2` (stereo unspecified), the activation in assay [1] is -1.53%. Moreover, the Potency result in assay [2] and in assay [3] was “inactive” in each case.

For `O=C(OC1C[C@H]2CC[C@@H](C1)[N+]21CCCC1)C(O)(c1ccccc1)c1ccccc1` (stereo partly specified), in assay [1], the activation was 5.18%. The Potency result in assay [2] and in assay [3] was “inactive” each time.

For `C/C=C(\C)C(=O)O[C@H]1C=CC(=O)O[C@H]1/C=C/[C@H](O)[C@@H](C)O`, the Potency in assay [1] was 21.3 µM (active). For the same molecule, the Potency result in assay [2] and in assay [3] was “inactive” each time.

Consider `CCNC(=O)C1OC(n2cnc3c(N)nc(NCCc4ccc(CCC(=O)O)cc4)nc32)C(O)C1O` (stereo unspecified), for which the activation in assay [1] was -5.73%. In addition, the Potency result in assay [2] and in assay [3] was “inactive” each time.

For `C=CC(=O)N1CCCC(n2nc(-c3ccc(Oc4ccccc4)cc3)c3c(N)ncnc32)C1` (stereo unspecified), the activation in assay [1] is 18.8%. Also, the Potency result in assay [2] and in assay [3] was “inactive” throughout.

`COC(=O)C(CC1(OC(=O)C(C)C)c2ccccc2N2C(=O)C(C)(C)N(O)C21)n1cnc2ccccc2c1=O` (stereo unspecified): in assay [1], the activation is 3.05%. The Potency entry in assay [2] and in assay [3] was “inactive” in each case.

For the molecule `CC1CCC2C(C(=O)O)=CC3CC(C)(C)CC132` (stereo unspecified), the activation in assay [1] is 2.29%. In addition, the Potency result in assay [2] and in assay [3] was “inactive” throughout.

For `C=C(CO)C(=O)O[C@H]1C[C@@]23O[C@@H]2CC/C(=C/[C@H]2OC(=O)C(=C)[C@H]12)CO[C@H]3O`, in assay [1], the activation is 26.8%. The Potency result in assay [2] and in assay [3] was “inactive” throughout.

`C=C(C)C1CC[C@]2(C(=O)O)CC[C@]3(C(=O)O)[C@H](CCC4[C@@]5(C)CC[C@H](O)C(C)(C)C5CC[C@]43C)C12` (stereo partly specified): in assay [1], the activation is -12.5%. Also, the Potency result in assay [2] and in assay [3] was “inactive” in each case.

Take `CC#CCn1c(N2CCCC(N)C2)nc2c1c(=O)n(Cc1nc(C)c3ccccc3n1)c(=O)n2C` (stereo unspecified): the activation in assay [1] is 5.67%. Further, the Potency entry in assay [2] and in assay [3] was “inactive” each time.

`CC(=O)N[C@@H](C(=O)O[C@H]1CCC(C)(C)[C@@H]2CCC3=C(COC3=O)[C@@]12C)C(C)C`: the activation in assay [1] is -12.2%. Further, the Potency result in assay [2] and in assay [3] was “inactive” each time.

Take `CCC(C)/C=C(C)/C=C/C1=CC2=C(Cl)C(=O)C(C)(OC(C)=O)C(=O)C2=CN1CCCCC(N)C(=O)O` (stereo unspecified): the activation in assay [1] is -16.8%. Further, the Potency result in assay [2] and in assay [3] was “inactive” throughout.

Take `Cc1ccc2c(c1)c1c(n2CCc2ccc(C)nc2)CCN(C)C1`: the activation in assay [1] was 14.3%. Also, the Potency result in assay [2] and in assay [3] was “inactive” throughout.

As to `CC1(C)CC[C@]2(C(=O)O[C@@H]3O[C@H](CO)[C@@H](O)[C@H](O)[C@H]3O)CC[C@]3(C)C(=CCC4[C@@]5(C)C[C@H](O)[C@H](O[C@@H]6O[C@H](C(=O)O)[C@@H](O)[C@H](O)[C@H]6O)[C@@](C)(CO)C5CC[C@]43C)C2C1` (stereo partly specified), in assay [1], the activation was -11.6%. Further, the activity change, negative = inhibition in assay [2] is 12.5% [at 11.2 µM]; in assay [3], 11% [at 11.2 µM].

On to `C[C@@H]1C(=O)O[C@H]2CC34[C@H]5C[C@@H](C(C)(C)C)C36[C@@H](OC(=O)[C@@H]6O)O[C@@]4(C(=O)O5)[C@]21O` (stereo partly specified), for which, in assay [1], the activation was 19.1%. In addition, the Potency entry in assay [2] and in assay [3] was “inactive” in each case.

With `CC(C)(O)C(=O)N1CCN(c2ccc(C(F)(F)F)c(C3=C(c4c[nH]c5ccccc45)C(=O)NC3=O)c2)CC1`, the Potency in assay [1] is 26.9 µM (active). In addition, the Potency entry in assay [2] and in assay [3] was “inactive” each time.

On to `CC(C(O)/C=C/C(C)(C)O)C1CCC2(C)C3C(=O)C=C4C(CCC(O)C4(C)C)C3(C)CCC12C` (stereo unspecified), for which the activation in assay [1] was -22.3%. Moreover, the Potency result in assay [2] and in assay [3] was “inactive” throughout.

Take `CC/C=C/CC1=C(CCCCCCCC(=O)O)CCC1=O`: in assay [1], the activation is -17.9%. Besides, the Potency entry in assay [2] and in assay [3] was “inactive” in each case.

For `Cn1cc(C2=C(c3coc4ccccc34)C(=O)NC2=O)c2cc(Br)ccc21`, the activation in assay [1] was -23.2%. Further, the Potency result in assay [2] and in assay [3] was “inactive” each time.

Turning to `COC(=O)[C@@]1(O)C=CC[C@@H]2[C@@]3(C)C[C@@H](c4ccoc4)OC(=O)[C@H]3CC[C@]21C`, the activation in assay [1] was 7.14%. Besides, the Potency entry in assay [2] and in assay [3] was “inactive” each time.
